Source: PubChem BioAssay
For some of these results: Potency and affinity values are given separately. Activity calls are given as the source filed them. Unless noted, no rule for the calls is given here.

Legend:
[1] = antimalarial activity against Dd2 strain (AID 2302;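 active = growth inhibition above 50% at the single 2 µM test dose, taken to imply half-maximal potency below 2 µM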;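 also: 0% = DMSO untreated growth and 100% = chloroquine plus artemisinin killed control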); details: P. falciparum Dd2 in RBCs, LDH growth readout, 72 h; at 2 µM; active compounds read high
[2] = HepG2 cytotoxicity, primary screen, cytotoxicity control for P. falciparum antimalarial project, cell-based, ATP luminescence (AID 2303;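 active = inhibition above 50%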;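 also: 0% = DMSO wells and 100% = digitonin-killed cells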); details: HepG2 viability, 24-48 h, at 10 µM, active compounds read high
[3] = target: L-lactate dehydrogenase (Plasmodium falciparum (isolate CDC / Honduras)) (UniProt Q27743); test: PfLDH activity inhibition – cell lysate, 3D7 strain, counter-screen for P. falciparum growth inhibition project (AID 2304);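 also: 0% = vehicle and 100% = reference inhibitor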; details: P. falciparum 3D7 crude extract, LDH APAD/NBT absorbance; at 2 µM; active compounds read high
Chain of L-lactate dehydrogenase (Plasmodium falciparum (isolate CDC / Honduras)) (Q27743 whole entry, looked up): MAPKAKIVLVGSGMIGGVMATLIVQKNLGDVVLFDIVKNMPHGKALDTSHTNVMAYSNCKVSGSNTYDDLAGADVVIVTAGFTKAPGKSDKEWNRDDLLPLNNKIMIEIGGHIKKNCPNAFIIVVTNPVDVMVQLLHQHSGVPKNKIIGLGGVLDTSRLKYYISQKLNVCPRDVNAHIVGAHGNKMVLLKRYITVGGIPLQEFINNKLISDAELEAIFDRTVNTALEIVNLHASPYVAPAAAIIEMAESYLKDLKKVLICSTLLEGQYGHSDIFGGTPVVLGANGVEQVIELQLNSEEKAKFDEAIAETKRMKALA

[4] = inhibition of 3D7 malaria parasite growth – strain 3D7 (AID 2306);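 also: 0% = DMSO wells and 100% = chloroquine plus artemisinin control wells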; details: P. falciparum 3D7 erythrocytic growth, LDH absorbance, 72 h; at 2 µM; active compounds read high
[5] = target: Calcium-dependent protein kinase 1 (Plasmodium falciparum (isolate 3D7)) (UniProt P62344); test: PfCDPK1 kinase inhibitors, biochemical, TCAMS library (AID 1159585; cut-off not given, nearly all actives have IC50 up to about 0.98 µM;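 also: inhibitors leave more ATP so luminescence rises with inhibition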); details: recombinant PfCDPK1, Kinase-Glo ATP depletion luminescence
Chain of Calcium-dependent protein kinase 1 (Plasmodium falciparum (isolate 3D7)) (P62344 whole entry, looked up): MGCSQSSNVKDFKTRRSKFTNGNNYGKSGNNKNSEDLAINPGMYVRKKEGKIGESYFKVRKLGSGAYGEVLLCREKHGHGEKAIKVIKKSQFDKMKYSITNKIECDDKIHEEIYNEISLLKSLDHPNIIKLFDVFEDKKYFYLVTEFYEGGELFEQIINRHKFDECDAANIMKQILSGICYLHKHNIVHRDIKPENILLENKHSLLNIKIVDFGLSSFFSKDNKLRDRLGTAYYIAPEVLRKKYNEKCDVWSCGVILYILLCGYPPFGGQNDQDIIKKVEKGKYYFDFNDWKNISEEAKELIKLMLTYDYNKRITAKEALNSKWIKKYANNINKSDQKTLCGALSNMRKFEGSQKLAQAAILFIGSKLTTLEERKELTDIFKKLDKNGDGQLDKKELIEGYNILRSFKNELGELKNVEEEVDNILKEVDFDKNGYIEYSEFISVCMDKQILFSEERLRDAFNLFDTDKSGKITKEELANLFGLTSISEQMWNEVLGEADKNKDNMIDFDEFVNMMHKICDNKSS

[6] = target: Plasmodium falciparum protein kinase 6 (PK6, PF3D7_1337100) (UniProt Q8IDW1); test: PfPK6 kinase inhibitors, biochemical, TCAMS library (AID 1159586); details: recombinant PfPK6, Kinase-Glo ATP depletion luminescence
Chain of Plasmodium falciparum protein kinase 6 (PK6, PF3D7_1337100) (Q8IDW1 1-305): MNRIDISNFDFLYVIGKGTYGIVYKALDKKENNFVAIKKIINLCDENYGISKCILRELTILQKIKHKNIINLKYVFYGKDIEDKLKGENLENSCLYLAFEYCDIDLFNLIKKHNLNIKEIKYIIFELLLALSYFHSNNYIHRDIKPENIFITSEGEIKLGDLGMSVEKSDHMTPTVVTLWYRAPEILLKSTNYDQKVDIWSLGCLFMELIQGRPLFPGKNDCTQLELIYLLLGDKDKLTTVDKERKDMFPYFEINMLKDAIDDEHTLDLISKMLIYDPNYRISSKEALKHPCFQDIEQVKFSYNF

[7] = target: Protein kinase 7 (PK7), Plasmodium falciparum 3D7 (PF3D7_0213400) (UniProt Q7YTF7); test: inhibition of Plasmodium PK7 catalytic activity – biochemical, TCAMS antimalarial set, Kinase-Glo luminescence (AID 1159587); details: recombinant PfPK7, Kinase-Glo ATP depletion luminescence
Chain of Protein kinase 7 (PK7), Plasmodium falciparum 3D7 (PF3D7_0213400) (Q7YTF7 1-343): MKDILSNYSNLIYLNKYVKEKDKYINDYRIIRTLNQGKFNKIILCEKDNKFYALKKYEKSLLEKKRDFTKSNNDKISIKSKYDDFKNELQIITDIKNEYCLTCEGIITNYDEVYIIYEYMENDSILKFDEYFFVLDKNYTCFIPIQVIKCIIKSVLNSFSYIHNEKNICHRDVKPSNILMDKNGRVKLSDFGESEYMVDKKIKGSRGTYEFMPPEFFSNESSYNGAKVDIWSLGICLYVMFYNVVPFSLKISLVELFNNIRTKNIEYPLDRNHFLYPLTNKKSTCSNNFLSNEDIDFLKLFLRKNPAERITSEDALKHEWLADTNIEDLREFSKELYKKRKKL

[8] = target: Calcium-dependent protein kinase 4 (Plasmodium falciparum (isolate 3D7)) (UniProt Q8IBS5); test: PfCDPK4 kinase inhibitors, biochemical, TCAMS library (AID 1159588; cut-off not given, nearly all actives have IC50 up to about 0.91 µM); details: recombinant PfCDPK4, Kinase-Glo ATP depletion luminescence
Chain of Calcium-dependent protein kinase 4 (Plasmodium falciparum (isolate 3D7)) (Q8IBS5 whole entry, looked up): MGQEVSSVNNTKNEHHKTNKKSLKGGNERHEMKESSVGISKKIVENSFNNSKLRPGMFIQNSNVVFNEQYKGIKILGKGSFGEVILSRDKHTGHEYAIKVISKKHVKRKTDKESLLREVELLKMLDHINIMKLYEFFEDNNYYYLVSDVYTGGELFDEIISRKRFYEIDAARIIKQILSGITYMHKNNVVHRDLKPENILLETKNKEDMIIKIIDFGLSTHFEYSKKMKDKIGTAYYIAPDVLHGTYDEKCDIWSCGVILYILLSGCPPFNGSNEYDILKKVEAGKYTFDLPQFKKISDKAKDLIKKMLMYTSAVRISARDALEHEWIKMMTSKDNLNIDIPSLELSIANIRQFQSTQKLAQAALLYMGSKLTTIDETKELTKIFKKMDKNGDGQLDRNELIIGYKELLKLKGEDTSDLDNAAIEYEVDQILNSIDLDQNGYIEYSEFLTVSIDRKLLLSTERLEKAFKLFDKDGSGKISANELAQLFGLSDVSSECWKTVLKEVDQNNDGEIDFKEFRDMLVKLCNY

O=C(Nc1ccc(Cl)cc1Cl)N[C@H]1CCN(CCCCCNC(=O)[C@@H]2C[C@H]2c2ccc(Cl)c(Cl)c2)C1
inactive: growth inhibition [1] 0% | inhibition [2] 37% | inhibition [3] 2% | outcome [5] | outcome [6] | outcome [7] | outcome [8]
active: growth inhibition [4] 94%

O=C(Nc1cc(Cl)ccc1Cl)N[C@H]1CCN(CCCCCNC(=O)[C@@H]2C[C@H]2c2ccc(Cl)c(Cl)c2)C1
active: growth inhibition [4] 97%
inactive: growth inhibition [1] 1% | inhibition [2] 49% | inhibition [3] 0% | outcome [5] | outcome [6] | outcome [7] | outcome [8]

COc1c(C(=O)NC2CCN(Cc3ccccc3)C2)cnc2ccccc12 (stereo not given)
active: growth inhibition [4] 86%
inactive: growth inhibition [1] 12% | inhibition [2] 2% | inhibition [3] -4% | outcome [5] | outcome [6] | outcome [7] | outcome [8]

COc1ccc(NC(=O)[C@H](CC(C)C)Nc2ccnc(NCCc3ccc(F)cc3)n2)cc1
inactive: growth inhibition [1] 22% | inhibition [2] -6% | inhibition [3] -2% | outcome [5] | outcome [6] | outcome [7] | outcome [8]
active: growth inhibition [4] 86%

N#Cc1ccc(C2CCN(CC[C@H](N)Cc3ccc(Cl)s3)CC2)cc1
inactive: growth inhibition [1] 30% | inhibition [2] 31% | inhibition [3] 6% | outcome [5] | outcome [6] | outcome [7] | outcome [8]
active: growth inhibition [4] 92%

Nc1nc(N)c2c(ccc3nn(Cc4cccnc4)cc32)n1
inactive: growth inhibition [1] 0% | inhibition [2] 41% | inhibition [3] 0% | outcome [5] | outcome [6] | outcome [7] | outcome [8]
active: growth inhibition [4] 96%

CNC(=O)c1c(NC(=O)c2cccs2)sc2c1CCCC2
active: growth inhibition [4] 94%
inactive: growth inhibition [1] 2% | inhibition [2] 2% | inhibition [3] -1% | outcome [5] | outcome [6] | outcome [7] | outcome [8]

O=C(NCCN1CCCC1)c1ccc(-c2ccc(-c3nc4ccc(C(F)(F)F)cc4[nH]3)s2)cc1
active: growth inhibition [1] 65% | growth inhibition [4] 97%
inactive: inhibition [2] 31% | inhibition [3] 4% | outcome [5] | outcome [6] | outcome [7] | outcome [8]

CC(C)CCCC(C)(C)NC[C@@H](O)[C@H](Cc1ccccc1)NC(=O)c1cc(NC(C)C)cc(N2CCCCS2(=O)=O)c1F
active: growth inhibition [1] 99% | growth inhibition [4] 98%
inactive: inhibition [2] 11% | inhibition [3] -3% | outcome [5] | outcome [6] | outcome [7] | outcome [8]

COc1ccc(CCNCCCCCCNCCc2cccc([N+](=O)[O-])c2)cc1OC
inactive: growth inhibition [1] -3% | inhibition [2] 13% | inhibition [3] -6% | outcome [5] | outcome [6] | outcome [7] | outcome [8]
active: growth inhibition [4] 93%

O=C(N[C@@H](Cc1ccccc1)C(=O)NCc1cccc2ccccc12)c1ccc(O)c(-c2ccc(Cl)c(Cl)c2)c1
inactive: inhibition [2] -6% | inhibition [3] 4% | outcome [5] | outcome [6] | outcome [7] | outcome [8]
active: growth inhibition [1] 97% | growth inhibition [4] 101%

Cc1csc2nc(-c3ccccn3)nc(Nc3ccc4ncsc4c3)c12
active: growth inhibition [1] 91% | growth inhibition [4] 85%
inactive: inhibition [2] -3% | inhibition [3] 3% | outcome [5] | outcome [6] | outcome [7] | outcome [8]

COc1cc(C(=O)NCCCN2CCN(c3cccc(Cl)c3)CC2)ccc1-c1nc2cc(Cl)c(F)cc2[nH]1
active: growth inhibition [1] 81% | growth inhibition [4] 100%
inactive: inhibition [2] 15% | inhibition [3] 0% | outcome [5] | outcome [6] | outcome [7] | outcome [8]

CN1CC[C@@H](Oc2cc(NC(=O)Nc3ccc(Cl)c(C(F)(F)F)c3)ccc2Cl)C1
active: growth inhibition [1] 68% | growth inhibition [4] 100%
inactive: inhibition [2] 17% | inhibition [3] 0% | outcome [5] | outcome [6] | outcome [7] | outcome [8]

Cc1ccccc1CNc1nccc(NCCC(=O)Nc2ccccc2)n1
active: growth inhibition [4] 90%
inactive: growth inhibition [1] 15% | inhibition [2] 16% | inhibition [3] -3% | outcome [5] | outcome [6] | outcome [7] | outcome [8]

COc1ccc(OC)c(Cc2cnc3nc(N)nc(N)c3c2C)c1
active: growth inhibition [1] 97% | inhibition [2] 68% | growth inhibition [4] 92%
inactive: inhibition [3] 5% | outcome [5] | outcome [6] | outcome [7] | outcome [8]

Cc1cc(C)c(C(=O)Nc2n[nH]c3nnc(-c4cccc(F)c4F)cc23)c(C)c1
active: growth inhibition [4] 90%
inactive: growth inhibition [1] -4% | inhibition [2] -2% | inhibition [3] -4% | outcome [5] | outcome [6] | outcome [7] | outcome [8]

COc1ccc2nc(-c3cccc(C)n3)nc(Nc3ccncc3)c2c1
inactive: growth inhibition [1] 42% | inhibition [2] -1% | inhibition [3] -3% | outcome [5] | outcome [6] | outcome [7] | outcome [8]
active: growth inhibition [4] 101%

CC1=C(C(=O)Nc2ccc(Cl)cc2)C(c2ccncc2)n2nc(C(F)(F)F)nc2N1 (stereo not given)
active: growth inhibition [4] 87%
inactive: growth inhibition [1] 49% | inhibition [2] 25% | inhibition [3] -5% | outcome [5] | outcome [6] | outcome [7] | outcome [8]

Cc1cnc(C(=O)Nc2cccc(-c3ccc(-c4nc5ccc(F)cc5[nH]4)cc3)c2)cn1
active: growth inhibition [4] 102%
inactive: growth inhibition [1] 13% | inhibition [2] 19% | inhibition [3] -2% | outcome [5] | outcome [6] | outcome [7] | outcome [8]
